The record followed here is PubChem BioAssay AID1259343 (VanderVen Lab, College of Veterinary Medicine, Cornell …, 2017).

Out of some 6,200 compounds screened, about 2,900 (47%) were called active. So high a share suggests a set chosen from earlier hits. The list shows a part of the results. Values without a mark were called inactive. Rule as the data show it: active = inhibition above about 50%; inactive = the rest.

The test is described as follows: Mycobacterium tuberculosis growth inhibition, primary screen (AID 1259343). Particulars: inhibition: at 10 µM, stronger effect = higher value; outcome: 10 uM.
Broadly, the inhibition is the change of the read-out against control, counted positive when it falls. For the compound `CCCn1c(C2CCCCC2)nc2c(c(=O)c3ccccc3n2C)c1=O`, the inhibition is 12.9%.
With `O=C(NCCc1ccc(O)cc1)Nc1cccc2c1CCCC2`, the inhibition is 7.1%.
For the compound `Cc1cc(=O)[nH]c(-n2nc(-c3cccs3)cc2NC(=O)C2CC2)n1`, the inhibition is 2.59%.
As to `COc1ccc(-n2nc3ccc(N)cc3n2)cc1`, the inhibition was -45%.
Then `Clc1cccc(COc2ccc3c(C4CC4)noc3n2)c1`, with 76.8% (active); and `CCCc1cc(=O)[nH]c(-n2nc(C)cc2NC(=O)CCc2ccccc2)n1`, with -14.3%.
For the compound `CCc1cc(=O)[nH]c(-n2nc(C)cc2NC(=O)c2cc(Cl)ccc2OC)n1`, the inhibition was 102% (active).
As to `CC(C)Cc1nc(CN(C)Cc2ccc3c(c2)CCO3)no1`, the inhibition is 21.8%.
Regarding `O=C(Nc1ccccc1Cl)c1csc2c1CCCC2`, the inhibition was 50%.
Then `O=c1c(-c2cccc(Br)c2)[n+]([O-])c2ccccc2n1O`, with 5.77%; and `N#Cc1ccc(Nc2ccc(OC3CCCC3)cc2)nc1`, with 93.4% (active); and `Nc1[nH]n(-c2ccccc2)c(=O)c1N=Nc1ccc2ncsc2c1`, with -3.23%.
As to `NC(c1ccccc1)c1csc(Nc2ccc(C(F)(F)F)cn2)n1` (configuration not stated), the inhibition is 1.35%.
Consider `Cc1ccn2c(=O)nc(SCc3ccc(Br)cc3)nc2c1`, for which the inhibition is 1.95%.
On to `Cc1nc(CCNC(=O)c2cc(COc3ccc4c(c3)CCCC4)on2)sc1C`, for which the inhibition is 67.7% (active).
Then `O=c1c(Cl)c(Cl)cnn1CCOc1ccc(Br)cc1`, with 33.5%.
In the case of `C=CCNC(=S)Nc1ccc(Cl)cc1F` it was 35.1%.
`O=C(C1CCCC1)N1CCc2c([nH]c3ccccc23)C1c1cc(F)ccc1F` (configuration not stated): the inhibition was 24.3%.
On to `COc1cc2c(cc1O)C(SC)=NC(C)(C)C2`, for which the inhibition is 55.5% (active).
Take `Cc1ccc(CSc2nc(CC(=O)NC3CCCC3)cs2)cc1`: the inhibition is 3.98%.
As for `O=C(Nc1nc(OCC(F)(F)F)cnc1-c1ccc(Cl)cc1Cl)c1ccco1`, the inhibition is 64.5% (active).
`Cc1nnc(NC(=O)c2ccc(S(=O)(=O)Nc3cccc(C(F)(F)F)c3)o2)s1`: the inhibition is 66.4% (active).
Consider `Cc1cc(Br)c(NC(=O)CN(C)Cc2nc3ccccc3s2)c(Br)c1`, for which the inhibition is 84.4% (active).
In the case of `O=C(Cc1csc(NC(=O)NC2CCCCC2)n1)Nc1ccccc1Oc1ccccc1`, the inhibition was -3.55%.
As for `COC(=O)c1ccc(OCCCCOc2ccccc2OC)cc1`, the inhibition was 80.9% (active).
For the compound `CCCCCCCCCCCCC[N+](C)(C)Cc1ccccc1`, the inhibition is 70.2% (active).
Then `CC(C)c1ccc(C#N)c(SC2CC(=O)N(c3ccc(Br)cc3)C2=O)n1` (configuration not stated), with 10.7%; and `CC(C)CSc1nnc(-c2cccc([N+](=O)[O-])c2)o1`, with 97.8% (active).
Turning to `O=C(NCCCOCc1ccccc1)c1cc(Cl)c[nH]1`, the inhibition is 77.7% (active).
For `O=C(c1ccc(C(F)(F)F)c(F)c1)N1CCC(Cc2ccc(F)cc2)CC1`, the inhibition is 87% (active).
For the compound `CC(C)c1cc(C(=O)N2CCCC(C(=O)Nc3cccc(-c4ccc(F)cc4)c3)C2)on1` (configuration not stated), the inhibition is 83.1% (active).
Take `O=C(O)c1oc2ccc(Cl)cc2c1-n1cccc1`: the inhibition is 90.5% (active).
Regarding `CCc1ccc(-c2noc(CSc3nnc(N)s3)n2)cc1`, the inhibition is 12.6%.
`CC(C)(C)C1CCc2c(C(=O)N/N=C\c3ccoc3)csc2C1` (configuration not stated): the inhibition is 79.8% (active).
For `CC(C)CCn1c(N2CCCCC2)nc2c1c(=O)n(C)c(=O)n2C`, the inhibition is -32.3%.
Turning to `COc1cccc(-c2ccc(NC(=O)C3CCCN(C(=O)c4ccoc4)C3)cc2)c1` (configuration not stated), the inhibition result is “inactive”.
In the case of `FC(F)(F)c1cccc(N2CCC(N=Cc3ccccn3)=N2)c1`, the inhibition is 93.2% (active).
`Cc1ccc(O)c(C(=O)N(C)Cc2ccccc2C(F)(F)F)c1`: the inhibition is 14.5%.
For the compound `CCc1cccc2c(C(=O)CSc3nnc(-c4cccnc4)o3)c[nH]c12`, the inhibition was 63.8% (active).
`CCCCNC(=S)NN=Cc1ccc(C)o1`: the inhibition was 81.2% (active).
Consider `Cc1nn(-c2ccccc2)c2[nH]c(=O)c(C#N)c(-c3cccs3)c12`, for which the inhibition was 64.4% (active).
In the case of `CCCc1cc(=O)[nH]c(-n2nc(C)cc2NC(=O)c2ccc(F)cc2)n1` it was 101% (active).
`CN(C)S(=O)(=O)n1cc(/C=C/c2nc(N)nc(-c3ccccc3O)n2)c2ccccc21`: the inhibition was 13.7%.
On to `Cc1ccc(C)c(OCc2n[nH]c(=S)o2)c1`, for which the inhibition was 21.7%.
As for `OCC1CCCN(c2ncnc3sc4c(c23)CCCC4)C1` (configuration not stated), the inhibition is 20.6%.
Take `CCOc1ccc(OCCCCOc2ccc(F)cc2)cc1`: the inhibition was 8.32%.
Then `CCOc1ccc(NC(=O)Cc2ccc(C)s2)cc1`, with 59.7% (active); and `Cc1ccccc1OCC(=O)Nc1ccc2c(c1)CCC(=O)N2CCC(C)C`, with 9.17%.
`CCN(CC)P(=S)(C=C1N(C)c2ccccc2C1(C)C)CC` (configuration not stated): the inhibition is 87.2% (active).
Take `CC(C)c1cc(-n2ccnc2)n2ncc(-c3ccccc3)c2n1`: the inhibition entry is “inactive”.
Take `CCOC(=O)C(=O)N1CCC(CCc2ccccc2)CC1`: the inhibition is 90.7% (active).
Turning to `CC(C)c1ccc(/C=N\Nc2ncnc3nc[nH]c23)cc1`, the inhibition is 58.7% (active).
Consider `O=S(=O)(NCCCC1CCCCC1)N1CCCCCC1`, for which the inhibition was 26.3%.
As for `Nc1ccc2c(c1)-c1ccccc1C2`, the inhibition is -7.01%.
As to `Cc1cc(C)cc(C(=O)C=C2NC(=O)CS2)c1`, the inhibition was -74.8%.
Then `COCCNCc1c(-c2ccccc2)noc1N(C)C1CCCCC1`, with 82.5% (active).
Consider `O=C1CCC(=O)N1OCCOc1cccc(Oc2ccccc2)c1`, for which the inhibition is 72% (active).
In the case of `NC(=O)C(c1ccc(F)cc1)N1CCOC(c2ccc(F)cc2)C1` (configuration not stated) it was -5.29%; in that of `CC(C)(C)c1cc2nc(C(=O)O)cc(-c3cccc(F)c3)n2n1`, 64.4% (active); in that of `CSc1nc2c(c(-c3ccc(O)cc3)c1C#N)CCC2`, 48.4%.
With `CCCc1cc(=O)[nH]c(-n2nc(C)cc2NC(=O)Cc2cccs2)n1`, the inhibition is -25.1%.
In the case of `O=C(CCc1nnc(CCc2c[nH]c3ccccc23)o1)N1CCC(c2ccccc2Cl)C1` (configuration not stated), the inhibition is 33.4%.
In the case of `O=S(=O)(/C=C/c1ccccc1)NCCc1cccc2ccccc12` it was 6.24%; in that of `Cc1ccc2sc(NNC(=O)c3cc(=O)c4ccccc4o3)nc2c1C`, 72.2% (active).
`CCN=c1scc(-c2ccc(F)cc2)n1N=Cc1ccc2c(c1)OCCO2`: the inhibition is 4%.
For `COc1ccc(C2=NOC(CNCc3cccc(F)c3)C2)cc1` (configuration not stated), the inhibition was 76.2% (active).
Then `Cc1cc(N)n(CC(=O)NCCn2c(C)cc3ccccc32)n1`, with -1.16%.
